Laboratory results: PubChem BioAssay (NCATS)
Results filed as inconclusive are left out. Active and inactive are the calls of the source. Calls come from the whole dose curve; as a rule, active = well fitted cell-killing curve with a large enough effect; inconclusive = small, poorly fitted or top-dose-only effect, or effect the other way; inactive = flat fitted curve, though single readings scatter.

Key:
Assay in all cases: Primary qHTS to identify gynecologic anti-cancer compounds using libraries of approved drugs and bioactive compounds (AID 1345084); note: nearly all actives have a fitted effect of over 55% in size
CAOV3 = settings: Gynecologic cancer cell panel viability, ATPlite luminescence, 48 h; series mostly up to 57.5 µM
In short: (§1)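 ATP-based viability (ATPlite), 1,000 cells/well, 16 h pre-incubation, 48 h compound at 37 C, 5% CO2, 15 min RT before read.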

CASKI = settings: Gynecologic cancer cell panel viability, ATPlite luminescence, 48 h; series mostly up to 57.5 µM
In short: as §1

Es-2 = settings: Gynecologic cancer cell panel viability, ATPlite luminescence, 48 h; series mostly up to 57.5 µM
In short: as §1

HeLa = settings: Gynecologic cancer cell panel viability, ATPlite luminescence, 48 h; series mostly up to 57.5 µM
In short: as §1

Hek293T = settings: Gynecologic cancer cell panel viability, ATPlite luminescence, 48 h, control line for the selectivity index; series mostly up to 57.5 µM
In short: as §1

JEG-3 = settings: Gynecologic cancer cell panel viability, ATPlite luminescence, 48 h; series mostly up to 57.5 µM
In short: as §1

OV90 = settings: Gynecologic cancer cell panel viability, ATPlite luminescence, 48 h; series mostly up to 57.5 µM
In short: as §1

PA-1 = settings: Gynecologic cancer cell panel viability, ATPlite luminescence, 48 h; series mostly up to 57.5 µM
In short: as §1

SKOV3 = settings: Gynecologic cancer cell panel viability, ATPlite luminescence, 48 h; series mostly up to 57.5 µM
In short: as §1

Tov-21-G = settings: Gynecologic cancer cell panel viability, ATPlite luminescence, 48 h; series mostly up to 57.5 µM
In short: as §1

Tov112D = settings: Gynecologic cancer cell panel viability, ATPlite luminescence, 48 h; series mostly up to 57.5 µM
In short: as §1
% is set by controls: 0 for no effect and ±100 for the full control effect.

CCOC(=O)[C@H](CCc1ccccc1)N[C@@H](C)C(=O)N1C2CCCCC2C[C@H]1C(=O)O (stereo not given in full)
inactive: Potency (CAOV3) | Potency (CASKI) | Potency (Es-2) | Potency (HeLa) | Potency (Hek293T) | Potency (JEG-3) | Potency (OV90) | Potency (PA-1) | Potency (SKOV3) | Potency (Tov-21-G) | Potency (Tov112D)

NCCOCCOCCNC(=O)Cc1ccc(Nc2nc(NCc3ccc(F)cc3)nc(NCC3CCCCC3)n2)cc1
inactive: Potency (CAOV3) | Potency (CASKI) | Potency (Es-2) | Potency (HeLa) | Potency (Hek293T) | Potency (JEG-3) | Potency (OV90) | Potency (PA-1) | Potency (SKOV3) | Potency (Tov-21-G) | Potency (Tov112D)

C=C1CC/C=C(/CO)C(=O)C[C@@H]2[C@@H]1CC2(C)C
inactive: Potency (CAOV3) | Potency (CASKI) | Potency (Es-2) | Potency (HeLa) | Potency (Hek293T) | Potency (JEG-3) | Potency (OV90) | Potency (PA-1) | Potency (SKOV3) | Potency (Tov-21-G) | Potency (Tov112D)

COC(=O)CC[C@@H](C)[C@H]1CC[C@H]2[C@@H]3CC(=O)[C@H]4C[C@H](OC(C)=O)CC[C@]4(C)[C@H]3CC[C@]12C
inactive: Potency (CAOV3) | Potency (CASKI) | Potency (Es-2) | Potency (HeLa) | Potency (Hek293T) | Potency (JEG-3) | Potency (OV90) | Potency (PA-1) | Potency (SKOV3) | Potency (Tov-21-G) | Potency (Tov112D)

CC1(C)CC[C@]2(C(=O)O)CC[C@]3(C)C(=CCC4[C@@]5(C)CC[C@H](O[C@@H]6O[C@H](C(=O)O)[C@@H](O)[C@H](O)[C@H]6O)C(C)(CO)C5CC[C@]43C)C2C1 (stereo not given in full)
inactive: Potency (CAOV3) | Potency (CASKI) | Potency (Es-2) | Potency (HeLa) | Potency (Hek293T) | Potency (JEG-3) | Potency (OV90) | Potency (PA-1) | Potency (SKOV3) | Potency (Tov-21-G) | Potency (Tov112D)

C=C(C)C(=O)O[C@H]1C[C@@](C)(OC(C)=O)[C@@]2(O)CC[C@@](C)(O)[C@H](OC(C)=O)[C@@]23OC(=O)C(COC)=C13
inactive: Potency (CAOV3) | Potency (CASKI) | Potency (Es-2) | Potency (HeLa) | Potency (Hek293T) | Potency (JEG-3) | Potency (OV90) | Potency (PA-1) | Potency (SKOV3) | Potency (Tov-21-G) | Potency (Tov112D)

CN1CC[C@@H](NC(=O)Nc2ccc(C#N)cc2)C[C@@H]1c1nc2ccccc2[nH]1
inactive: Potency (CAOV3) | Potency (CASKI) | Potency (Es-2) | Potency (HeLa) | Potency (Hek293T) | Potency (JEG-3) | Potency (OV90) | Potency (PA-1) | Potency (SKOV3) | Potency (Tov-21-G) | Potency (Tov112D)

C=C1CC2[C@]3(C)C(=C(O)C(=O)[C@@]2(C)[C@]2(C(=O)OC)C(=O)C(C)OC(=O)[C@@]12C)C(C)(C)C(=O)CC3O (stereo not given in full)
inactive: Potency (CAOV3) | Potency (CASKI) | Potency (Es-2) | Potency (HeLa) | Potency (Hek293T) | Potency (JEG-3) | Potency (OV90) | Potency (PA-1) | Potency (SKOV3) | Potency (Tov-21-G) | Potency (Tov112D)

CC(C)c1nc(N(C)S(C)(=O)=O)nc(-c2ccc(F)cc2)c1/C=C/[C@@H](O)C[C@@H](O)CC(=O)O
inactive: Potency (CAOV3) | Potency (CASKI) | Potency (Es-2) | Potency (HeLa) | Potency (Hek293T) | Potency (JEG-3) | Potency (OV90) | Potency (PA-1) | Potency (SKOV3) | Potency (Tov-21-G) | Potency (Tov112D)

C=C1CCC2[C@@](C)(C=O)CCC[C@]2(C)[C@H]1CC/C(C)=C/CO (stereo not given in full)
inactive: Potency (CAOV3) | Potency (CASKI) | Potency (Es-2) | Potency (HeLa) | Potency (Hek293T) | Potency (JEG-3) | Potency (OV90) | Potency (PA-1) | Potency (SKOV3) | Potency (Tov-21-G) | Potency (Tov112D)

CC1(C)C(=O)C(C)(C)c2cc(C(=O)Nc3ccc(C(=O)O)cc3)ccc21
inactive: Potency (CAOV3) | Potency (CASKI) | Potency (Es-2) | Potency (HeLa) | Potency (Hek293T) | Potency (JEG-3) | Potency (OV90) | Potency (PA-1) | Potency (SKOV3) | Potency (Tov-21-G) | Potency (Tov112D)

CC12CCC3C(C)(C)C(O)CCC3(C)C1Cc1c(oc(C(=O)O)cc1=O)O2 (stereo not given)
inactive: Potency (CAOV3) | Potency (CASKI) | Potency (Es-2) | Potency (HeLa) | Potency (Hek293T) | Potency (JEG-3) | Potency (OV90) | Potency (PA-1) | Potency (SKOV3) | Potency (Tov-21-G) | Potency (Tov112D)

O=S(=O)(Nc1ccc(C(O)(C(F)(F)F)C(F)(F)F)cc1)c1cccs1
inactive: Potency (CAOV3) | Potency (CASKI) | Potency (Es-2) | Potency (HeLa) | Potency (Hek293T) | Potency (JEG-3) | Potency (OV90) | Potency (PA-1) | Potency (SKOV3) | Potency (Tov-21-G) | Potency (Tov112D)

C=CC1(C)CC(OC(=O)C(=C)C(O)COC(C)=O)C(C(=C)C(=O)OC)C(O)C1C(=C)CO (stereo not given)
inactive: Potency (CAOV3) | Potency (CASKI) | Potency (Es-2) | Potency (HeLa) | Potency (Hek293T) | Potency (JEG-3) | Potency (OV90) | Potency (PA-1) | Potency (SKOV3) | Potency (Tov-21-G) | Potency (Tov112D)

O=C(OCc1cccc(O)c1O[C@@H]1O[C@H](CO)[C@@H](O)[C@H](O)[C@H]1O)C1(O)C(=O)C2C=CC1C1C=CC(=O)C(O)(C(=O)OCc3cccc(O)c3O[C@@H]3O[C@H](CO)[C@@H](O)[C@H](O)[C@H]3O)C21 (stereo not given in full)
inactive: activity change, negative = cytotoxicity (CAOV3) -10.6% [at 11.6 µM] | activity change, negative = cytotoxicity (CASKI) -17.5% [at 11.6 µM] | activity change, negative = cytotoxicity (Es-2) 2.61% [at 11.6 µM] | activity change, negative = cytotoxicity (HeLa) -8.79% [at 11.6 µM] | activity change, negative = cytotoxicity (Hek293T) 8.15% [at 11.6 µM] | activity change, negative = cytotoxicity (JEG-3) 0.323% [at 11.6 µM] | activity change, negative = cytotoxicity (OV90) -13.1% [at 11.6 µM] | activity change, negative = cytotoxicity (PA-1) -3.46% [at 11.6 µM] | activity change, negative = cytotoxicity (SKOV3) 4.95% [at 11.6 µM] | activity change, negative = cytotoxicity (Tov-21-G) 1.57% [at 11.6 µM] | activity change, negative = cytotoxicity (Tov112D) 2.56% [at 11.6 µM]
